Source: PubChem BioAssay (Tox21)
Results filed as inconclusive are left out. Active and inactive are the calls of the source. Unless noted, calls come from the whole dose curve; as a rule, active = well fitted curve in the direction sought with a large enough effect in the repeat runs; inconclusive = weak or mixed curves; inactive = no such curve, though single readings can be large; an effect the other way counts as inactive or inconclusive.

Columns and labels:
[1] = qHTS assay to identify small molecule antagonists of the estrogen related receptor (ERR) signaling pathway - cell viability counter screen (AID 1224818);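 note: series mostly up to about 46 µM; viability measured after 17.5 h of compound exposure; % is set by controls: 0 for no effect and ±100 for the full control effect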
Summary of the method: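 ERR reporter cells plated 6 h at 37 C/5% CO2, then compounds in DMSO pin-transferred and incubated 17.5 h at 37 C. Viability read as CellTiter-Fluor fluorescence after 30 min at 37 C.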

[2] = qHTS assay to identify small molecule antagonists of the estrogen related receptor signaling pathway with the pleiotropic PPARgamma coactivator (PGC) cell viability counter screen (AID 1224822; note: series mostly up to about 46 µM; % is set by controls: 0 for no effect and ±100 for the full control effect)
Summary of the method: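 PGC/ERR cells were seeded at 2,000 cells/well, rested 6 h at 37 C/5% CO2, then given compounds in DMSO by pin tool and incubated 17.5 h at 37 C. Viability came from CellTiter-Fluor fluorescence after 30 min.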

[3] = qHTS assay to identify small molecule antagonists of the estrogen related receptor (ERR) signaling pathway (AID 1224819;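 note: luminescence from an ERR-driven luciferase reporter measured with One-Glo reagent; series mostly up to about 46 µM; % is set by controls: 0 for no effect and ±100 for the full control effect; nearly all actives have a fitted effect of over 50% in size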)
Summary of the method: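 ERR reporter cells were plated at 2,000 cells/well and left 6 h at 37 C/5% CO2 before pin-tool transfer of compounds in DMSO. After 18 h at 37 C, One-Glo was added and luminescence was read 30 min later at room temperature.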

[4] = tested on: estrogen-related receptor alpha (ERRalpha) with PGC-1alpha coactivator, human; assay: qHTS assay to identify small molecule antagonists of the estrogen related receptor signaling pathway with the pleiotropic PPARgamma coactivator (PGC) (AID 1224821; calls by dose curve;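 note: series mostly up to about 46 µM; % is set by controls: 0 for no effect and ±100 for the full control effect; lower luminescence signal means antagonism of PGC/ERR signalling; nearly all actives have a fitted effect of over 50% in size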)
Summary of the method: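 Quantitative HTS for antagonism: PGC/ERR cells received compounds after 6 h attachment and were incubated 18 h at 37 C, with luminescence (One-Glo) as the endpoint.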

[5] = qHTS assay to identify small molecule agonists of the estrogen related receptor signaling pathway with the pleiotropic PPARgamma coactivator (PGC) (AID 1224823); note: % is set by controls: 0 for no effect and ±100 for the full control effect
Summary of the method: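 Cell-based luciferase assay in the NTP-supplied PGC/ERR line, 2,000 cells/well; 18 h compound exposure at 37 C, luminescence after One-Glo.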

[6] = qHTS assay for small molecules that induce genotoxicity in human embryonic kidney cells expressing luciferase-tagged ATAD5 (AID 651632); note: % is set by controls: 0 for no effect and ±100 for the full control effect; nearly all actives have a fitted effect of over 15% in size
Summary of the method: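 HEK293T cells carrying a luciferase reporter tagged to ATAD5 were exposed to compound or DMSO vehicle for 16 hr at 37C, 5% CO2. Amplite was added, and after 30 min at room temperature luciferase activity was read as a marker of ATAD5 induction.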

[7] = qHTS assay for small molecule agonists of the p53 signaling pathway - cell viability (AID 651633; calls by dose curve;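 note: p53RE-bla HCT reporter cells with a stable beta-lactamase p53 reporter; series mostly up to about 83 µM; % is set by controls: 0 for no effect and ±100 for the full control effect; nearly all actives have a fitted effect of over 30% in size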)
Summary of the method: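 p53RE-bla cells, seeded at 4,000 per well and rested 5 h at 37 C/5% CO2, received compounds in DMSO for 16 h at 37 C. CellTiter-Glo was then added, and luminescence was read after 30 min at room temperature to gauge cytotoxicity.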

[8] = qHTS assay for small molecules that induce genotoxicity in human embryonic kidney cells expressing luciferase-tagged ATAD5 - cell viability (AID 651634; calls by dose curve; note: % is set by controls: 0 for no effect and ±100 for the full control effect; nearly all actives have a fitted effect of over 25% in size)
Summary of the method: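 HEK293T cells expressing luciferase-tagged ATAD5 were exposed to compound or DMSO for 15.5 hr at 37C, 5% CO2. Viability was then read as live-cell protease activity by CellTiter-Fluor fluorescence after 30 min at 37C.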

[9] = qHTS assay to test for compound auto fluorescence at 590 nm (red) in HepG2 cells (AID 720674); note: % is set by controls: 0 for no effect and ±100 for the full control effect
Summary of the method: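 Intrinsic compound fluorescence in the red window (Ex/Em 540/590 nm) is measured in attached HepG2 cells exposed for 1 hr, DMSO vehicle as baseline, benchmarked to Rose Bengal sodium.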

[10] = qHTS assay to test for compound auto fluorescence at 535 nm (green) in HepG2 cells (AID 720675); note: % is set by controls: 0 for no effect and ±100 for the full control effect
[11] = qHTS assay to test for compound auto fluorescence at 460 nm (blue) in HEK293 cells (AID 720678); note: % is set by controls: 0 for no effect and ±100 for the full control effect
Summary of the method: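 Cells were seeded and left to adhere for 4-5 hr at 37C. Compounds were then pin-transferred. After an overnight incubation at 37C under 5% CO2, intrinsic fluorescence at 405/460 nm was measured and referenced to triamterene.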

[12] = qHTS assay to test for compound auto fluorescence at 590 nm (red) in HEK293 cells (AID 720679); note: % is set by controls: 0 for no effect and ±100 for the full control effect
Summary of the method: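 Each well held 2,000 HEK293 cells in medium containing 10% dialyzed FBS. Following 4-5 hr attachment at 37C, 23 nL test compound or DMSO was added; plates sat overnight, and red fluorescence (540/590nm) was recorded.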

[13] = qHTS assay to test for compound auto fluorescence at 535 nm (green) in HEK293 cells (AID 720680); note: % is set by controls: 0 for no effect and ±100 for the full control effect
[14] = qHTS assay to test for compound auto fluorescence at 460 nm (blue) in HEK293 cell free culture (AID 720681); note: % is set by controls: 0 for no effect and ±100 for the full control effect
Summary of the method: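 Test compounds were pinned into cell-free culture medium (DMEM with 10% FBS) and fluorescence was read directly at Ex/Em 405/460 nm. Signals were expressed as fluorescence equivalents of triamterene, with DMSO vehicle as control.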

[15] = qHTS assay to test for compound auto fluorescence at 535 nm (green) in HEK293 cell free culture (AID 720682); note: % is set by controls: 0 for no effect and ±100 for the full control effect
Summary of the method: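 No cells present: wells hold DMEM supplemented with 10% FBS, into which compound or vehicle is pinned. Green emission is then recorded (485 nm excitation, 535 nm emission) and scaled to fluorescein.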

[16] = qHTS assay to test for compound auto fluorescence at 590 nm (red) in HEK293 cell free culture (AID 720683); note: % is set by controls: 0 for no effect and ±100 for the full control effect
Summary of the method: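 Tox21 10K library compounds were pinned into cell-free DMEM with 10% FBS and fluorescence was read at excitation 540 nm. Activity is expressed as Rose Bengal sodium equivalency.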

[17] = qHTS assay to test for compound auto fluorescence at 590 nm (red) in HepG2 cell free culture (AID 720684); note: % is set by controls: 0 for no effect and ±100 for the full control effect
Summary of the method: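 Red fluorescence (540 nm excitation, 590 nm emission) was measured after compound transfer into cell-free MEM supplemented with 10% FBS. Values are equivalencies against Rose Bengal sodium.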

[18] = qHTS assay to test for compound auto fluorescence at 460 nm (blue) in HepG2 cell free culture (AID 720685); note: % is set by controls: 0 for no effect and ±100 for the full control effect
Summary of the method: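 Compound (23 nL) or DMSO pinned into cell-free MEM with 10% FBS; blue fluorescence read at 405/460 nm excitation/emission, expressed as auto-fluorescence equivalency to triamterene.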

[19] = qHTS assay to test for compound auto fluorescence at 535 nm (green) in HepG2 cell free culture (AID 720686); note: % is set by controls: 0 for no effect and ±100 for the full control effect
[20] = qHTS assay to test for compound auto fluorescence at 460 nm (blue) in HepG2 cells (AID 720687); note: % is set by controls: 0 for no effect and ±100 for the full control effect
Summary of the method: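 Cells (2,000/well in MEM with 10% FBS) attached overnight at 37 C, then were exposed to compound or DMSO for 1 hr at 37 C, 5% CO2. Fluorescence read at Ex/Em 405/460 nm, expressed as triamterene-equivalent signal.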

[21] = qHTS assay to identify small molecule antagonists of the glucocorticoid receptor (GR) signaling pathway - cell viability counter screen (AID 720693); note: % is set by controls: 0 for no effect and ±100 for the full control effect; nearly all actives have a fitted effect of over 55% in size
[22] = qHTS assay for identifying genotoxic compounds that show differential cytotoxicity against isogenic chicken DT40 cell lines with known DNA damage response pathways - wild type cell line (AID 743012); note: % is set by controls: 0 for no effect and ±100 for the full control effect; nearly all actives have a fitted effect of over 60% in size
Summary of the method: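 Parental DNA repair-proficient DT40 cells, 300 per well, were pre-incubated ~0.5 h at 37 C/5% CO2, pin-dosed with compounds in DMSO, then incubated 40 h. Viability was read as CellTiter-Glo luminescence after 30 min at room temperature.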

[23] = qHTS assay for identifying genotoxic compounds that show differential cytotoxicity against isogenic chicken DT40 cell lines with known DNA damage response pathways - Rev3 mutant cell line (AID 743014); note: % is set by controls: 0 for no effect and ±100 for the full control effect; nearly all actives have a fitted effect of over 55% in size
[24] = qHTS assay for identifying genotoxic compounds that show differential cytotoxicity against isogenic chicken DT40 cell lines with known DNA damage response pathways - Rad54/Ku70 mutant cell line (AID 743015); note: % is set by controls: 0 for no effect and ±100 for the full control effect; nearly all actives have a fitted effect of over 60% in size
[25] = qHTS assay to identify small molecule antagonists of the androgen receptor (AR) signaling pathway - cell viability counter screen (AID 743033; note: % is set by controls: 0 for no effect and ±100 for the full control effect; nearly all actives have a fitted effect of over 45% in size)
[26] = qHTS assay to identify small molecule antagonists of the thyroid receptor (TR) signaling pathway - cell viability counter screen (AID 743064); note: % is set by controls: 0 for no effect and ±100 for the full control effect; nearly all actives have a fitted effect of over 50% in size
Summary of the method: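 Rat GH3 pituitary tumor cells stably expressing two TR response elements driving luciferase were plated, rested 4 h, then dosed with library compounds and T3 (1 nM final). After 23.5 h at 37 °C, CellTiter-Fluor was added for 30 min and fluorescence recorded.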

[27] = tested on: thyroid hormone receptor (rat, GH3 cells); assay: qHTS assay to identify small molecule agonists of the thyroid receptor (TR) signaling pathway (AID 743066; calls by dose curve; note: % is set by controls: 0 for no effect and ±100 for the full control effect)
[28] = molecular target: Estrogen receptor (Homo sapiens) (UniProt P03372); assay: qHTS assay to identify small molecule antagonists of the estrogen receptor alpha (ER-alpha) signaling pathway (AID 743069; active = well fitted curve in the direction sought with a large enough effect in the signal ratio in the repeat runs, not every such curve was filed as active; the % refers to the signal ratio; note: % is set by controls: 0 for no effect and ±100 for the full control effect)
Summary of the method: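 HEK293 cells stably carrying an ER-alpha-UAS-bla beta-lactamase reporter were pre-cultured overnight in 2% charcoal-stripped FBS medium. Test compounds in DMSO were added together with 17beta-estradiol for 18 hr at 37C. Read-out was fluorescence after 2 hr with LiveBLAzer B/G FRET substrate at room temperature.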

[29] = qHTS assay to identify small molecule antagonists of the estrogen receptor alpha (ER-alpha) signaling pathway - cell viability counter screen (AID 743074; calls by dose curve; note: % is set by controls: 0 for no effect and ±100 for the full control effect; nearly all actives have a fitted effect of over 45% in size)
[30] = molecular target: Estrogen receptor (Homo sapiens) (UniProt P03372); assay: qHTS assay to identify small molecule agonists of the estrogen receptor alpha (ER-alpha) signaling pathway (AID 743075; calls by dose curve; note: % is set by controls: 0 for no effect and ±100 for the full control effect)
[31] = molecular target: Estrogen receptor (Homo sapiens) (UniProt P03372); assay: qHTS assay to identify small molecule agonists of the estrogen receptor alpha (ER-alpha) signaling pathway using the BG1 cell line (AID 743079); note: potency is the fitted concentration of half-maximal effect; nearly all actives have a fitted effect of over 20% in size
[32] = qHTS assay to identify small molecule antagonists of the estrogen receptor alpha (ER-alpha) signaling pathway using the BG1 cell line (AID 743080; calls by dose curve; note: series mostly up to about 70 µM; % is set by controls: 0 for no effect and ±100 for the full control effect; nearly all actives have a fitted effect of over 25% in size)
Summary of the method: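 Antagonist mode: compounds in DMSO were pinned onto BG1-Luc-4E2 cells alongside 17beta-estradiol agonist, incubated 21.5 h, and ERE-driven luciferase measured with ONE-Glo. Cytotoxicity was multiplexed using CellTiter-Fluor fluorescence.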

[33] = qHTS assay to identify small molecule antagonists of the estrogen receptor alpha (ER-alpha) signaling pathway using the BG1 cell line - cell viability counter screen (AID 743081);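 note: compound given together with 17beta-estradiol as the ER stimulus; series mostly up to about 70 µM; % is set by controls: 0 for no effect and ±100 for the full control effect; nearly all actives have a fitted effect of over 45% in size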
Aromatase (Homo sapiens) = Aromatase (Homo sapiens) (UniProt P11511); assay: qHTS assay to identify aromatase inhibitors (AID 743083)
[34] = qHTS assay to identify aromatase inhibitors - cell viability counter screen (AID 743084)
[35] = molecular target: Aryl hydrocarbon receptor (Homo sapiens) (UniProt P35869); assay: qHTS assay to identify small molecule that activate the aryl hydrocarbon receptor (AhR) signaling pathway (AID 743085)
Summary of the method: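 Compounds were tested in HepG2 hepatocellular carcinoma cells harbouring a stably integrated luciferase gene under control of 20 DREs. Increased reporter signal after 24 h treatment at 37C was taken as AhR activation.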

[36] = qHTS assay to identify small molecule that activate the aryl hydrocarbon receptor (AhR) signaling pathway - cell viability counter screen (AID 743086)
Summary of the method: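 HepG2-AhR-luc (HG2L7.5c1) cells, 4000/well, were preincubated 5 h at 37C, exposed to compound in qHTS format for 24 hr at 37C, then given CellTiter-Fluor for 30 min; viability was read as fluorescence in the reporter wells.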

[37] = molecular target: Peroxisome proliferator-activated receptor gamma (Homo sapiens) (UniProt P37231); assay: qHTS assay to identify small molecule agonists of the peroxisome proliferator-activated receptor gamma (PPARg) signaling pathway (AID 743094; active = well fitted activation curve with a large enough effect in the signal ratio in the repeat runs, not every such curve was filed as active; the % refers to the signal ratio)
Summary of the method: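 GeneBLAzer PPARg UAS-bla HEK293H cells carrying a stably integrated beta-lactamase reporter were pre-incubated 5 h at 37C, then exposed to compounds in DMSO for 17 h at 37C; LiveBLAzer B/G FRET substrate was added for 1 h at room temperature and fluorescence read.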

[38] = qHTS assay to identify small molecule phospholipidosis (PLD) inducers (AID 1259344; active = well fitted curve in the direction sought with a large enough effect; an effect the other way counts as inactive or inconclusive)
Summary of the method: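 HepG2 cells on collagen I, attached 4 h at 37 C, were co-treated with compound and LipidTOX Red dye for 24 h at 37 C, then fixed with paraformaldehyde plus Hoechst 33342 and imaged by high-content microscopy for phospholipid accumulation.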

[39] = molecular target: Nuclear receptor subfamily 1 group I member 2 (Rattus norvegicus) (UniProt Q9R1A7); assay: Rat pregnane X receptor (rPXR) activation by small molecules, qHTS assay (AID 1346983); settings: rPXR luciferase reporter cells, One-Glo luminescence, 24 h; max activation: active compounds read high
Summary of the method: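 Cell-based rPXR luciferase reporter assay, 2,000 cells per well, rested 5hr at 37 C before compound addition in DMSO, then 24 hr at 37 C. One-Glo reagent was added and luminescence read after 30 min at room temperature.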

Estrogen receptor (Homo sapiens), sequence (P03372 whole entry, looked up): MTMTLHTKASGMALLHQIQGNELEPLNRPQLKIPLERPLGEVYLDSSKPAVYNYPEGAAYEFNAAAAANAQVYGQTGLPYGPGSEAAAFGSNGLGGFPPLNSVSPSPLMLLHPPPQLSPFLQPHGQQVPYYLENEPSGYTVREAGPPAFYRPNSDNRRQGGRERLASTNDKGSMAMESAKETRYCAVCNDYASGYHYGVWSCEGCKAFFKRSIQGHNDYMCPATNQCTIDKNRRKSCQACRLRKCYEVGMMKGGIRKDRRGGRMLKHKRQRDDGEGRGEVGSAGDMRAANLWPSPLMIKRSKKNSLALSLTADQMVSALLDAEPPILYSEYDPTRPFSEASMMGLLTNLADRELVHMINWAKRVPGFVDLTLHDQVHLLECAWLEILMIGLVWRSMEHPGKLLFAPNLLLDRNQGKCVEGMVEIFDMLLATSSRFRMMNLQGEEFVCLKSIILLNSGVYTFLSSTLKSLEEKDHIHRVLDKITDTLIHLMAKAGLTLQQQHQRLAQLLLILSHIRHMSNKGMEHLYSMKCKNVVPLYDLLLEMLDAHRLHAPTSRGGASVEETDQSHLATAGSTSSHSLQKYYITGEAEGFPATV
Aryl hydrocarbon receptor (Homo sapiens), sequence (P35869 whole entry, looked up): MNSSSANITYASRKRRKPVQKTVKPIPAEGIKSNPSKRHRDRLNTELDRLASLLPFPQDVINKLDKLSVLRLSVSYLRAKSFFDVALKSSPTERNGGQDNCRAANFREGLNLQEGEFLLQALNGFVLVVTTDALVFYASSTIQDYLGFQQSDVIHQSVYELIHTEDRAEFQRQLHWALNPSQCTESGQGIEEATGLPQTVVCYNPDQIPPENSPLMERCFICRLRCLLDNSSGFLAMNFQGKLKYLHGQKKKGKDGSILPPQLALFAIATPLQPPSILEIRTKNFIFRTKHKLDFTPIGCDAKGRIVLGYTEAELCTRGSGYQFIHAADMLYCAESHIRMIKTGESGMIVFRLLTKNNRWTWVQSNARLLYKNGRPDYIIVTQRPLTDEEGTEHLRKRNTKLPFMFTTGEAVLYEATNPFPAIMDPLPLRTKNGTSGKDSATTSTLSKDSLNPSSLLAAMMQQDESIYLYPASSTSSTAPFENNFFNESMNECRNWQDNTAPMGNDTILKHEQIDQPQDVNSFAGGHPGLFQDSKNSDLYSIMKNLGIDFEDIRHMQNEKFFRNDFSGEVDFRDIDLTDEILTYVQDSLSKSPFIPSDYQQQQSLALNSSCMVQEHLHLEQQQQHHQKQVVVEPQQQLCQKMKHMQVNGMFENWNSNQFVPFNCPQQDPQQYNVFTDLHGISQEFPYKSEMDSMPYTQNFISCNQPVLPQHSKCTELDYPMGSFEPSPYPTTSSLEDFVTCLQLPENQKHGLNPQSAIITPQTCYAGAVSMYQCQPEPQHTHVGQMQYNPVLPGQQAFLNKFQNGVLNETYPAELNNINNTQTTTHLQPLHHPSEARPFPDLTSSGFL
Nuclear receptor subfamily 1 group I member 2 (Rattus norvegicus), sequence (Q9R1A7 whole entry, looked up): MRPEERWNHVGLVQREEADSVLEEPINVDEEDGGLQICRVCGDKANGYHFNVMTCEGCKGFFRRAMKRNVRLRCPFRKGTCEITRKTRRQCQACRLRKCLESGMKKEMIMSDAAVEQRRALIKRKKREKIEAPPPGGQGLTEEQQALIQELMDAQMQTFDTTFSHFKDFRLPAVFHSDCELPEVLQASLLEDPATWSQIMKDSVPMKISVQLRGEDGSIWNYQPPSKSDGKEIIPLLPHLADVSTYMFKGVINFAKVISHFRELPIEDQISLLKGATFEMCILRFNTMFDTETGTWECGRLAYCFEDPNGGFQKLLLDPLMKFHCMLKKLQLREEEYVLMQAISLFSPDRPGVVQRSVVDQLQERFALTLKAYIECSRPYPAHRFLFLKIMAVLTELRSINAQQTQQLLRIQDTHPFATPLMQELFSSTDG
Peroxisome proliferator-activated receptor gamma (Homo sapiens), sequence (P37231 whole entry, looked up): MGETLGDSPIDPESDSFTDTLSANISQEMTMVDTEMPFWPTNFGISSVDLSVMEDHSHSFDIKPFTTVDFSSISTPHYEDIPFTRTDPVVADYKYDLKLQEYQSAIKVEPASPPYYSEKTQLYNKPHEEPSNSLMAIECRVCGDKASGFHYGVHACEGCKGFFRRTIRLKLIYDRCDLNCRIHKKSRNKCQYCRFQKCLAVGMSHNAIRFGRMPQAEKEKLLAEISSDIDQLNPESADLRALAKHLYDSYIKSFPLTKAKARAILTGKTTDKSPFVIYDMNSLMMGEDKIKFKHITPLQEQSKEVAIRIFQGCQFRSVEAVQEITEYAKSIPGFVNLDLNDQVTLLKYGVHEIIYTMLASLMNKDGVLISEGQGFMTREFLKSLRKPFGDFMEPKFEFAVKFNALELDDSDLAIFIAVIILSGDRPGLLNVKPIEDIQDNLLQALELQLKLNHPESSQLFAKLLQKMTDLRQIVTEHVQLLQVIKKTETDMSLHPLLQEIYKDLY
Aromatase (Homo sapiens), sequence (P11511 whole entry, looked up): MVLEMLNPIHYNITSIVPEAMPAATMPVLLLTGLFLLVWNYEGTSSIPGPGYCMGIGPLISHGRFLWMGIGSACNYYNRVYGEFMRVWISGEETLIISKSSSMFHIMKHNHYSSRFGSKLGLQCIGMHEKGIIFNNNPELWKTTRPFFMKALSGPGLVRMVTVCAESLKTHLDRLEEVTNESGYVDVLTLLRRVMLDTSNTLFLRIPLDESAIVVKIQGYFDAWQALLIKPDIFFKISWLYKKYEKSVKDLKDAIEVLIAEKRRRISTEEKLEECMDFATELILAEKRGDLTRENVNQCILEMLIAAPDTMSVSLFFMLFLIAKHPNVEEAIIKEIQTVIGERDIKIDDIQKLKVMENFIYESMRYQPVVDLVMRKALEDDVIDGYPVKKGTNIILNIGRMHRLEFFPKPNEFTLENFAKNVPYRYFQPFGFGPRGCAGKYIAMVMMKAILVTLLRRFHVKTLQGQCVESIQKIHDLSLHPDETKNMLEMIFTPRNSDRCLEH

c1ccc2cc(CC3=NCCN3)ccc2c1
inactive: Potency [1] | Potency [2]

[Cl-].[Cl][Pt].[NH2-].[NH2-].c1ccncc1
inactive: Potency [1] | Potency [2]

C#CCN[C@H](C)Cc1ccccc1
inactive: Potency [1] | Potency [3] | Potency [4] | Potency [2] | Potency [5]

CC(N)Cc1c[nH]c2ccc(OCc3cccs3)cc12 (stereo unspecified)
inactive: Potency [1] | Potency [3] | Potency [4] | Potency [5]

CC(N)Cc1c[nH]c2ccc(O)cc12 (stereo unspecified)
inactive: Potency [1] | Potency [3] | Potency [2]

c1ccc(C2(c3ccccc3)CC2C2=NCCN2)cc1 (stereo unspecified)
active: Potency [31] 700 pM
inactive: Potency [6] | Potency [7] | Potency [8] | outcome [9] | Potency [10] | Potency [11] | outcome [12] | Potency [13] | Potency [14] | Potency [15] | outcome [16] | outcome [17] | Potency [18] | Potency [19] | Potency [20] | Potency [21] | Potency [22] | Potency [23] | Potency [24] | Potency [25] | Potency [26] | Potency [27] | Potency [28] | Potency [29] | Potency [30] | Potency [32] | Potency [33] | Potency (Aromatase (Homo sapiens)) | Potency [34] | Potency [35] | Potency [36] | Potency [37] | Potency [1] | Potency [3] | Potency [4] | Potency [2] | Potency [5] | Potency [38] | max activation [39] -1.58%
